Measured values from PubChem BioAssay.
Calls of active or inactive are those of the source.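 The calls were made as follows, unless noted: active = inhibition of the reporter signal at or above 50%; inactive = inhibition below 50%.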

What was measured:
[1] = inhibitors of TNFa-induced NFkB p65 translocation, primary screen, imaging, HUVEC, MLSMR starter and 10KST1 sets (AID 438;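 active = inhibition above 20% together with a positive visual image hit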;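 also: compound added about 3h40 before a 20 min TNFalpha stimulation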;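 as to inhibition: signal is the nuclear over cytoplasmic p65 intensity ratio per well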); conditions: HUVEC TNFa-induced p65 nuclear translocation; cell count: measured here: nuclei count (cytotoxicity indicator), at 2.08 µM; inhibition: at 2 µM, stronger effect = higher value, 0% TNFa-plus-vehicle, 100% no-TNFa wells
[2] = reduction of polyQ htt aggregates in cells – imaging, exon1htt(103Q)mCFP cells, high-content imaging, primary screen (AID 483;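 active = visual image review flags a hit and inhibition of aggregation exceeds 20%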;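 also: compound exposure lasted 3 days before fixation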;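 as to nuclei count: percent of the per-plate median nuclei count of sample wells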); conditions: exon1htt(103Q)mCFP cell line, aggregate imaging, at 2 µM; inhibition of aggregation: stronger effect = higher value; nuclei count: measured here: cell count, toxicity
[3] = endothelial E-selectin expression blockers – imaging, HUVEC, immunofluorescence, MLSMR starter and 10KST1 sets, primary screen (AID 487;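 active = visually confirmed hit in the image check and inhibition above 20%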;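 as to inhibition: signal is fraction of cell area covered by stained E-selectin grains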;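 as to nuclei count: 100% = median nuclei count of all wells on the same plate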); conditions: HUVEC TNFalpha-induced E-selectin immunofluorescence imaging, at 2 µM; inhibition: stronger effect = higher value; nuclei count: measured here: cell number, toxicity
[4] = molecular target: Voltage-gated potassium channel subunit beta-2 (Rattus norvegicus) (UniProt P62483); assay: inhibitors of rat Kvbeta2 reductase activity – biochemical, NADPH fluorescence, primary screen (AID 622;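 active = fluorescence slope higher than the sample average by over 3 SD, cut at about -0.22 in these data, passing the limit was not always enough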;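 also: slope of raw intensity against log time taken from 70 to 1610 s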); conditions: recombinant KvBeta, 4-cyanobenzaldehyde reduction, at 10 µM, stronger effect = higher value
[5] = molecular target: Voltage-gated potassium channel subunit beta-2 (Rattus norvegicus) (UniProt P62483); assay: enhancers of rat Kvbeta2 NADPH turnover – biochemical, NADPH fluorescence, primary screen (AID 623;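 active = NADPH fluorescence slope more negative than the mean of all samples by about 3 SD, 99.7% confidence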;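 also: fluorescence intensity change per second fitted from 20 to 320 s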); conditions: Recombinant KvBeta, NADPH fluorescence decrease slope, 10 min; at 10 µM; stronger effect = lower value
[6] = molecular target: Alpha-2C adrenergic receptor (Homo sapiens) (UniProt P18825); assay: compounds altering alpha2C-coupled GIRK flux – cell-based, HEK293 alpha2C/GIRK1/2, thallium flux, primary screen (AID 624;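 active = fluorescence slope after compound addition differing from the mean of all screened samples at 99.7% confidence, in either direction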;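 also: slope of fluorescence ratio to pre-addition baseline per second over 15 to 24 s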); conditions: thallium flux BTC fluorescence, at 10 µM, actives lie on both sides
[7] = blockers of RIG-like receptor reporter activation – cell-based, Sendai virus stimulus, luciferase, 10K MLSCN set, TLR/RLR signaling modifier project, primary screen (AID 602276;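 active = inhibition at or above 50% at 10 µM; inactive = inhibition below 50%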;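 also: firefly luciferase from ISG56 promoter only with Renilla not read in this screen; 0% = Sendai virus plus DMSO and 100% = medium plus DMSO without virus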); conditions: HEK293 RL24 IRF3 luciferase reporter, at 10 µM, stronger effect = higher value
[8] = TLR3 IRF3 reporter activation blockers – cell-based, poly I:C stimulus, luciferase, 10K MLSCN set, primary screen (AID 602277); conditions: HEK293-TLR3 RL24 IRF3 luciferase reporter, at 10 µM, stronger effect = higher value

Chain of Voltage-gated potassium channel subunit beta-2 (Rattus norvegicus) (P62483 whole entry, looked up): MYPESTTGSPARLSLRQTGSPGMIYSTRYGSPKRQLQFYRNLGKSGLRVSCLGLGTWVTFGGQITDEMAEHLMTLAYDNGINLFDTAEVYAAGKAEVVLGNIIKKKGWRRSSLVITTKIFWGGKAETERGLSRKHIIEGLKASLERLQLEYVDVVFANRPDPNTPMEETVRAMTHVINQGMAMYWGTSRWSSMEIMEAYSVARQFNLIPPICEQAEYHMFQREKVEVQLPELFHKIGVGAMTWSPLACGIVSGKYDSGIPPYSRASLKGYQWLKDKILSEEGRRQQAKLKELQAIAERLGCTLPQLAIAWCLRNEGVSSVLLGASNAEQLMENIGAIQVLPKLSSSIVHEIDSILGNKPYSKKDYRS
Chain of Alpha-2C adrenergic receptor (Homo sapiens) (P18825 whole entry, looked up): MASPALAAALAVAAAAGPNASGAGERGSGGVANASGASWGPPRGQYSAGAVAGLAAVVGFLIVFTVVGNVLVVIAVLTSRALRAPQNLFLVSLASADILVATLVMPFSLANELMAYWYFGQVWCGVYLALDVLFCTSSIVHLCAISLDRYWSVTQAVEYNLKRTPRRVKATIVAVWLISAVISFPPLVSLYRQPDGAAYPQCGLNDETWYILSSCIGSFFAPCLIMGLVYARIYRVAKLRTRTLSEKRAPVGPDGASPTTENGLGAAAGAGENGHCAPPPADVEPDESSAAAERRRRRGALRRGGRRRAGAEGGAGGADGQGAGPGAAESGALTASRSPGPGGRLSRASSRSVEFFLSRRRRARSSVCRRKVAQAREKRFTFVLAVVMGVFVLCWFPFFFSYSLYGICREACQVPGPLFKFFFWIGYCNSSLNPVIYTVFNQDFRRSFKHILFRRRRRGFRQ

Compound	cell count [1]	inhibition [1]	inhibition of aggregation [2]	nuclei count [2] [%]	inhibition [3]	nuclei count [3] [%]	fluorescence slope [4]	NADPH fluorescence slope [5]	slope [6]	inhibition [7]	inhibition [8]
Cc1cc(-c2ccccc2)c(C#N)c(N)n1	331	-6.4% (inactive)	-10.4% (inactive)	94.7	-11.3% (inactive)	115	-0.394 (inactive)	-6.4e-07 (inactive)	0.00466 (inactive)	18.7% (inactive)	34.2% (inactive)
COc1cc2c(cc1OC)CN(C(=O)COc1ccc(C)c(C)c1)CC2	653	-3% (inactive)	-11.6% (inactive)	106	17.1% (inactive)	106	-0.456 (inactive)	1.3e-05 (inactive)	0.00534 (inactive)	18.6% (inactive)	20.9% (inactive)
N#Cc1c2n(c(=O)[nH]c1=O)CCCCC2	270	14.4% (inactive)	18.2% (inactive)	113	16.1% (inactive)	110	-0.5 (inactive)	-0.000252 (inactive)	0.00665 (inactive)	-7.37% (inactive)	0.231% (inactive)
CCOC(=O)c1cccc(NC(=O)CSc2nnc(-c3cccnc3)n2CC)c1	517	-6.7% (inactive)	1.2% (inactive)	82.2	-12.8% (inactive)	112	-0.506 (inactive)	-2.6e-05 (inactive)	0.00514 (inactive)	12.5% (inactive)	11.6% (inactive)
CC(C)Cn1c(-c2ccc(F)cc2)n[nH]c1=S	390	2.6% (inactive)	-11.3% (inactive)	106	-69.3% (inactive)	118	-0.395 (inactive)	-3.7e-05 (inactive)	0.0039 (inactive)	9.62% (inactive)	12.7% (inactive)
CCCn1cc(SCC(N)=O)c2ccccc21	743	-8% (inactive)	-1.3% (inactive)	107	-33.9% (inactive)	113	-0.382 (inactive)	-6.4e-06 (inactive)	0.00614 (inactive)	13.5% (inactive)	27.7% (inactive)
COc1ccc(CCNC(=O)c2cnc3scc(C)n3c2=O)cc1OC	573	-5.3% (inactive)	-6% (inactive)	82.6	19.7% (inactive)	86.4	-0.411 (inactive)	-6.2e-05 (inactive)	0.00579 (inactive)	6.05% (inactive)	33.9% (inactive)
CC1=C(C(=O)Nc2ccccc2)C(c2cccs2)C(C#N)=C(SCC#N)N1 (centres undefined)	713	-16.4% (inactive)	27.1% (inactive)	77.7	34.7% (inactive)	99.1	-0.525 (inactive)	-6.3e-05 (inactive)	0.00547 (inactive)	-25.9% (inactive)	-5.98% (inactive)
COc1ccc(N2CCN(CCCNC(=O)CC3Oc4ccc(C)cc4NC3=O)CC2)cc1 (centres undefined)	581	0.9% (inactive)	11.6% (inactive)	104	-40.7% (inactive)	130	-0.472 (inactive)	1.7e-05 (inactive)	0.00619 (inactive)	12.9% (inactive)	22.1% (inactive)
CC(=O)N(CCN(C(C)=O)c1ccccc1)c1ccccc1	448	-1.1% (inactive)	4% (inactive)	80.2	12.5% (inactive)	88.5	-0.454 (inactive)	7e-05 (inactive)	0.00518 (inactive)	13.8% (inactive)	17.2% (inactive)
O=c1[nH]c(=O)n(C2CCCCCC2)c(O)c1C=NCc1ccc(F)cc1	666	5% (inactive)	0.1% (inactive)	109	3% (inactive)	110	-0.321 (inactive)	3.1e-05 (inactive)	0.00576 (inactive)	14.6% (inactive)	26.9% (inactive)
CC(=O)Nc1cccc(OCC(O)Cn2cnc3ccccc32)c1 (centres undefined)	632	-20.4% (inactive)	12.1% (inactive)	101	-23.9% (inactive)	107	-0.674 (inactive)	1.3e-05 (inactive)	0.00619 (inactive)	14.1% (inactive)	25.8% (inactive)
Cc1cccc(NC(=O)CSc2nnc(-c3cc(C)n(-c4ccccc4)c3C)o2)c1C	590	-16.6% (inactive)	-14.8% (inactive)	48	-27.3% (inactive)	111	-0.6 (inactive)	-1.4e-05 (inactive)	0.00877 (inactive)	5.08% (inactive)	52.9% (active)
CC1(C)Cc2cccc(OCC(O)CN3CCN(c4ccccn4)CC3)c2O1 (centres undefined)	518	-7.3% (inactive)	3.5% (inactive)	92.3	-90.2% (inactive)	111	-0.624 (inactive)	-2e-05 (inactive)	0.00547 (inactive)	-6.85% (inactive)	-0.552% (inactive)
